{"source": "PubChem BioAssay (NCATS)", "key": {"CASKI": {"tested_on": "CASKI", "assay": "Primary qHTS to identify gynecologic anti-cancer compounds using libraries of approved drugs and bioactive compounds (AID 1345084); further: nearly all actives have a fitted effect of over 55% in size", "details": "Gynecologic cancer cell panel viability, ATPlite luminescence, 48 h; series mostly up to 57.5 µM", "procedure,_shortened": "(§1)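 Cells, 1,000 per well, plated 16 h, then exposed 48 h at 37 C to compounds. Viability by ATPlite luminescence after 15 min at room temperature.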"}, "Es-2": {"tested_on": "Es-2", "assay": "Primary qHTS to identify gynecologic anti-cancer compounds using libraries of approved drugs and bioactive compounds (AID 1345084)", "details": "Gynecologic cancer cell panel viability, ATPlite luminescence, 48 h; series mostly up to 57.5 µM", "procedure,_shortened": "as §1"}, "HeLa": {"tested_on": "HeLa", "assay": "Primary qHTS to identify gynecologic anti-cancer compounds using libraries of approved drugs and bioactive compounds (AID 1345084)", "details": "Gynecologic cancer cell panel viability, ATPlite luminescence, 48 h; series mostly up to 57.5 µM", "procedure,_shortened": "as §1"}, "Hek293T": {"tested_on": "Hek293T", "assay": "Primary qHTS to identify gynecologic anti-cancer compounds using libraries of approved drugs and bioactive compounds (AID 1345084)", "details": "Gynecologic cancer cell panel viability, ATPlite luminescence, 48 h, control line for the selectivity index; series mostly up to 57.5 µM", "procedure,_shortened": "as §1"}, "C33A": {"tested_on": "C33A", "assay": "Primary qHTS to identify gynecologic anti-cancer compounds using libraries of approved drugs and bioactive compounds (AID 1345084)", "details": "Gynecologic cancer cell panel viability, ATPlite luminescence, 48 h; series mostly up to 57.5 µM", "procedure,_shortened": "as §1"}, "WaGa": {"tested_on": "WaGa", "assay": "qHTS assay to identify novel small-molecules to repurpose for Merkel cell carcinoma treatment (AID 1296009)", "details": "MCC and control cell lines, CellTiter-Glo viability, 72 h; series mostly up to 46 µM", "procedure,_shortened": "(§2)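 Viability readout: ATP luminescence (CellTiter-Glo) after 72 hr drug exposure at 37 degree celsius. Dose-response format was 8 points for NPC and 11 points for MIPE; data normalized to in-plate controls.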"}, "CAOV3": {"tested_on": "CAOV3", "assay": "Primary qHTS to identify gynecologic anti-cancer compounds using libraries of approved drugs and bioactive compounds (AID 1345084)", "details": "Gynecologic cancer cell panel viability, ATPlite luminescence, 48 h; series mostly up to 57.5 µM", "procedure,_shortened": "as §1"}, "UISO": {"tested_on": "UISO", "assay": "qHTS assay to identify novel small-molecules to repurpose for Merkel cell carcinoma treatment (AID 1296009)", "details": "MCC and control cell lines, CellTiter-Glo viability, 72 h; series mostly up to 46 µM", "procedure,_shortened": "as §2"}}, "note": "Inconclusive results are not listed. Entries that show only a call come without a potency. A number with no mark means an inactive call. The source made the active and inactive calls. The call rests on the fitted dose curve; in most records, active means well fitted curve in the direction sought with a large enough effect; inconclusive means small, poorly fitted or top-dose-only effect, or another doubt; inactive means no such curve, though single readings can be large; an effect the other way counts as inactive or inconclusive. Potency means the concentration at half of the fitted maximal effect."}
{"smiles": "COC(=O)C1=C(C)NC(C)=C(C(=O)OCCN2CCN(C(c3ccccc3)c3ccccc3)CC2)C1c1cccc([N+](=O)[O-])c1", "note": "(stereo not given)", "values": [{"measurement": "Potency", "setting": "CASKI", "value": "inactive"}, {"measurement": "Potency", "setting": "Es-2", "value": "inactive"}, {"measurement": "Potency", "setting": "HeLa", "value": "inactive"}, {"measurement": "Potency", "setting": "Hek293T", "value": "inactive"}]}
{"smiles": "CCNC(=O)Nc1ccc2ncc(Nc3ccc(C)cc3)nc2n1", "values": [{"measurement": "Potency", "setting": "C33A", "value": "inactive"}, {"measurement": "Potency", "setting": "CASKI", "value": "inactive"}, {"measurement": "Potency", "setting": "Es-2", "value": "inactive"}, {"measurement": "Potency", "setting": "HeLa", "value": "inactive"}, {"measurement": "Potency", "setting": "Hek293T", "value": "inactive"}]}
{"smiles": "COc1cc2nccc(Oc3ccc(NC(=O)C4(C(=O)Nc5ccc(F)cc5)CC4)cc3)c2cc1OC", "values": [{"measurement": "Potency", "setting": "WaGa", "value": "2.09 µM (active)"}, {"measurement": "Potency", "setting": "Es-2", "value": "inactive"}, {"measurement": "Potency", "setting": "HeLa", "value": "inactive"}, {"measurement": "Potency", "setting": "Hek293T", "value": "inactive"}]}
{"smiles": "CN(C)CC(C)(C)CNc1nn2c(-c3ccccc3)nnc2cc1C1CCC1", "values": [{"measurement": "Potency", "setting": "WaGa", "value": "0.662 µM (active)"}, {"measurement": "Potency", "setting": "C33A", "value": "inactive"}, {"measurement": "Potency", "setting": "CAOV3", "value": "inactive"}, {"measurement": "Potency", "setting": "CASKI", "value": "inactive"}, {"measurement": "Potency", "setting": "Es-2", "value": "inactive"}, {"measurement": "Potency", "setting": "HeLa", "value": "inactive"}, {"measurement": "Potency", "setting": "Hek293T", "value": "inactive"}]}
{"smiles": "Cc1c(NC(=O)OC[C@@H]2COCCN2)cn2ncnc(Nc3ccc4c(cnn4Cc4cccc(F)c4)c3)c12", "values": [{"measurement": "Potency", "setting": "WaGa", "value": "inactive"}, {"measurement": "Potency", "setting": "C33A", "value": "inactive"}, {"measurement": "Potency", "setting": "Es-2", "value": "inactive"}, {"measurement": "Potency", "setting": "HeLa", "value": "inactive"}, {"measurement": "Potency", "setting": "Hek293T", "value": "inactive"}]}
{"smiles": "COc1ccc(C(=O)CC2(O)C(=O)Nc3c(Cl)ccc(Cl)c32)cc1", "note": "(stereo not given)", "values": [{"measurement": "Potency", "setting": "UISO", "value": "5.26 µM (active)"}, {"measurement": "Potency", "setting": "C33A", "value": "inactive"}, {"measurement": "Potency", "setting": "HeLa", "value": "14.1 µM (active)"}]}
{"smiles": "COc1cccc(-c2ccc(NC(=O)C3=C(C(=O)O)CCC3)c(F)c2)c1", "values": [{"measurement": "Potency", "setting": "WaGa", "value": "23.5 µM (active)"}, {"measurement": "Potency", "setting": "C33A", "value": "inactive"}, {"measurement": "Potency", "setting": "CAOV3", "value": "inactive"}, {"measurement": "Potency", "setting": "CASKI", "value": "inactive"}]}
{"smiles": "COc1cc(OC2CCN(C)CC2)ccc1Nc1ncc2c(n1)n(C1CCCC1)c(=O)n2C", "values": [{"measurement": "Potency", "setting": "WaGa", "value": "23.5 µM (active)"}]}
{"smiles": "O=C(Cc1ccc(-c2ccc(OCCN3CCOCC3)cc2)cn1)NCc1ccccc1", "values": [{"measurement": "Potency", "setting": "UISO", "value": "0.0469 µM (active)"}, {"measurement": "Potency", "setting": "CASKI", "value": "inactive"}, {"measurement": "Potency", "setting": "Es-2", "value": "1.58 µM (active)"}, {"measurement": "Potency", "setting": "HeLa", "value": "1.58 µM (active)"}]}
{"smiles": "COc1cc2c(Oc3ccc(NC(=O)C4(C(=O)Nc5ccc(F)cc5)CC4)cc3F)ccnc2cc1OCCCN1CCOCC1", "values": [{"measurement": "Potency", "setting": "UISO", "value": "6.62 µM (active)"}, {"measurement": "Potency", "setting": "CAOV3", "value": "10 µM (active)"}, {"measurement": "Potency", "setting": "Es-2", "value": "25.1 µM (active)"}, {"measurement": "Potency", "setting": "HeLa", "value": "6.31 µM (active)"}, {"measurement": "Potency", "setting": "Hek293T", "value": "7.94 µM (active)"}]}
{"smiles": "OCc1ccc(-c2ccc(-c3ccc(CO)s3)o2)s1", "values": [{"measurement": "Potency", "setting": "C33A", "value": "inactive"}, {"measurement": "Potency", "setting": "HeLa", "value": "inactive"}, {"measurement": "Potency", "setting": "Hek293T", "value": "1.41 µM (active)"}]}
{"smiles": "Nc1nc(Nc2ccc(S(N)(=O)=O)cc2)nn1C(=O)c1c(F)cccc1F", "values": [{"measurement": "Potency", "setting": "UISO", "value": "13.2 µM (active)"}, {"measurement": "Potency", "setting": "HeLa", "value": "22.4 µM (active)"}]}
{"smiles": "COC(=O)Nc1nc2ccc(C(=O)c3ccc(F)cc3)cc2[nH]1", "values": [{"measurement": "Potency", "setting": "C33A", "value": "inactive"}, {"measurement": "Potency", "setting": "Es-2", "value": "8.91 µM (active)"}, {"measurement": "Potency", "setting": "HeLa", "value": "3.98 µM (active)"}]}
{"smiles": "CC(=O)c1c(C)c2cnc(Nc3ccc(N4CCNCC4)cn3)nc2n(C2CCCC2)c1=O", "values": [{"measurement": "Potency", "setting": "WaGa", "value": "inactive"}, {"measurement": "activity change, negative = cytotoxicity", "setting": "C33A", "value": "9.39% [at 6.55 µM]"}, {"measurement": "activity change, negative = cytotoxicity", "setting": "CAOV3", "value": "11.3% [at 6.55 µM]"}, {"measurement": "activity change, negative = cytotoxicity", "setting": "CASKI", "value": "12% [at 6.55 µM]"}, {"measurement": "activity change, negative = cytotoxicity", "setting": "Es-2", "value": "0.0946% [at 6.55 µM]"}, {"measurement": "activity change, negative = cytotoxicity", "setting": "HeLa", "value": "-1.33% [at 6.55 µM]"}, {"measurement": "activity change, negative = cytotoxicity", "setting": "Hek293T", "value": "25.4% [at 6.55 µM]"}]}
{"smiles": "Nc1ccc(C(=O)c2cc3c(ccc4ccccc43)[nH]2)cc1", "values": [{"measurement": "Potency", "setting": "WaGa", "value": "8.33 µM (active)"}]}
{"smiles": "Fc1cc(-c2cccc3ncc(-c4cnn(C5CCNCC5)c4)nc23)cc(F)c1CN1CCOCC1", "values": [{"measurement": "Potency", "setting": "HeLa", "value": "inactive"}, {"measurement": "Potency", "setting": "Hek293T", "value": "inactive"}]}
{"smiles": "O=C(c1ccc(Nc2nccc(-c3cc4ccccc4s3)n2)cc1)N1CCC(N2CCCC2)CC1", "values": [{"measurement": "Potency", "setting": "UISO", "value": "18.7 µM (active)"}, {"measurement": "Potency", "setting": "C33A", "value": "inactive"}, {"measurement": "Potency", "setting": "CASKI", "value": "inactive"}, {"measurement": "Potency", "setting": "Es-2", "value": "inactive"}, {"measurement": "Potency", "setting": "HeLa", "value": "inactive"}, {"measurement": "Potency", "setting": "Hek293T", "value": "inactive"}]}
{"smiles": "O=C(Nc1ncc(-c2cc(C(F)F)nn2-c2c(Cl)cccc2Cl)s1)C1CC1", "values": [{"measurement": "Potency", "setting": "Es-2", "value": "3.16 µM (active)"}, {"measurement": "Potency", "setting": "HeLa", "value": "2.51 µM (active)"}]}
{"smiles": "CS(=O)(=O)N1CCN(Cc2cc3nc(-c4cccc5[nH]ncc45)nc(N4CCOCC4)c3s2)CC1", "values": [{"measurement": "Potency", "setting": "UISO", "value": "1.32 µM (active)"}, {"measurement": "Potency", "setting": "HeLa", "value": "3.55 µM (active)"}, {"measurement": "Potency", "setting": "Hek293T", "value": "2.51 µM (active)"}]}
{"smiles": "Cc1cc(C(=O)N2CCN(c3cccc(Cl)c3)CC2)n(-c2ccccc2)n1", "values": [{"measurement": "Potency", "setting": "UISO", "value": "1.66 µM (active)"}, {"measurement": "Potency", "setting": "CAOV3", "value": "inactive"}, {"measurement": "Potency", "setting": "Es-2", "value": "11.2 µM (active)"}, {"measurement": "Potency", "setting": "HeLa", "value": "8.91 µM (active)"}]}
